CBFb-RUNX1 inh: qHTS Assay for Compounds Blocking the Interaction Between CBF-beta and RUNX1 for the Treatment of Acute Myeloid Leukemia; Runt-related transcription factor 1 (Homo sapiens) + Core-binding factor subunit beta …; AlphaScreen CBFb-His/RUNX1-biotin binding, biochemical; Potency, µM (series often up to 59.8 µM), without a hit: at the top dose activity, negative = inhibition, usual class: inhibitors; 230,000 tested, under 10 active; AID 1477, 2009; note: % of control where 0% means no effect
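Interaction loss through any mechanism counts as activity. Pre-formed complex of His-CBF-beta and biotin-RUNX1 (30 nM apiece) is incubated with compound 15 min, then with 50 ng nickel and 50 ng streptavidin beads for 90 min before AlphaScreen detection.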
HPGD inh: qHTS Assay for Inhibitors of HPGD (15-Hydroxyprostaglandin Dehydrogenase). 15-hydroxyprostaglandin dehydrogenase [NAD(+)] (Homo sapiens), P15428. purified HPGD, NADH fluorescence kinetic, PGE2 substrate. Potency, µM, for inactives: at the top dose activity change, negative = inhibition, usual class: inhibitors. 150,000 compounds, 4.3% hits. AID 894, 2007; active = well fitted inhibition curve with a large enough effect, not every such curve was filed as active; inconclusive = small, poorly fitted or top-dose-only effect, or another doubt; inactive = no such curve, though single readings can be large or run the other way; note: potency is the fitted concentration of half-maximal effect; % is set by controls: 0 for no effect and ±100 for the full control effect
Target sequence (P15428 whole entry, looked up): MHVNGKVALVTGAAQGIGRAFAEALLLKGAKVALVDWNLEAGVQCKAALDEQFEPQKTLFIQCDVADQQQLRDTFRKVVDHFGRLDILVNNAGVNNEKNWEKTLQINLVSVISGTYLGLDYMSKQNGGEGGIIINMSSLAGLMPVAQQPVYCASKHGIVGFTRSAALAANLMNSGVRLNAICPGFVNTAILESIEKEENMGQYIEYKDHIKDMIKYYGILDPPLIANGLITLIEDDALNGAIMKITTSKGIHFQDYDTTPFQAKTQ
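20 nM HPGD preincubated 15 min at room temperature with compound in 50 mM Tris-HCl pH 8, 0.01% Tween 20. Started with 1 mM NAD+ and 30 uM prostaglandin E2; NADH fluorescence (360/450 nm) read 5 times over 30-s intervals, last minus first.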
HTT aggregate: qHTS Multiplex Assay to Identify Dual Action Probes in a Cell Model of Huntington: Aggregate Formation (GFP); PC12 HttQ103-GFP aggregates, Acumen cytometry, 40 h; Potency, µM (titrated, usually from 46.1 µM), without a hit: top-dose activity change, negative = inhibition, usual class: inhibitors; 220,000 compounds, 1.1% hits; AID 1688, 2009; note: potency is the fitted concentration of half-maximal effect; % is set by controls: 0 for no effect and ±100 for the full control effect; nearly all actives have a fitted effect of over 60% in size
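Using laser scanning cytometry, GFP-positive aggregates were counted after lysis of PC12 cells induced with 100 nM tebufenozide to express HTT exon 1 Q103–GFP. Compounds were tested in titration.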
HTT cytoprotect: qHTS Multiplex Assay to Identify Dual Action Probes in a Cell Model of Huntington: Cytoprotection (ATP) | PC12 HTT-Q103 induced, cytoprotection, ATP luminescence, 40 h | Potency, µM (highest dose often 56.4 µM), inactives show cytoprotection (ATP increase), usual class: activators | 230,000 compounds, 0.14% hits | AID 1471, 2008; note: potency is the fitted concentration of half-maximal effect; % of control where 0% means no effect; nearly all actives have a fitted effect of over 45% in size
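Quantitative HTS on tebufenozide-induced (100 nM) PC12 cells expressing HTTQ103 exon 1–GFP; compounds tested as a concentration series; survival measured via cellular ATP.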
ALDH1A1 block: qHTS Assay for Inhibitors of Aldehyde Dehydrogenase 1 (ALDH1A1); Aldehyde dehydrogenase 1A1 (Homo sapiens), P00352; Purified ALDH1A1, NADH fluorescence, propionaldehyde substrate; Potency, µM (top dose mostly 75.3 µM), inactives show top-dose activity, negative = inhibition, hits mostly inhibitors; 220,000 compounds, 7.3% hits; AID 1030, 2008; active = well fitted inhibition curve with a large enough effect, not every such curve was filed as active; inconclusive = small, poorly fitted or top-dose-only effect, or another doubt; inactive = no such curve, though single readings can be large or run the other way;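 note: potency is the fitted concentration of half-maximal effect; plate controls were no enzyme wells and a reference inhibitor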
Target sequence (P00352 whole entry, looked up): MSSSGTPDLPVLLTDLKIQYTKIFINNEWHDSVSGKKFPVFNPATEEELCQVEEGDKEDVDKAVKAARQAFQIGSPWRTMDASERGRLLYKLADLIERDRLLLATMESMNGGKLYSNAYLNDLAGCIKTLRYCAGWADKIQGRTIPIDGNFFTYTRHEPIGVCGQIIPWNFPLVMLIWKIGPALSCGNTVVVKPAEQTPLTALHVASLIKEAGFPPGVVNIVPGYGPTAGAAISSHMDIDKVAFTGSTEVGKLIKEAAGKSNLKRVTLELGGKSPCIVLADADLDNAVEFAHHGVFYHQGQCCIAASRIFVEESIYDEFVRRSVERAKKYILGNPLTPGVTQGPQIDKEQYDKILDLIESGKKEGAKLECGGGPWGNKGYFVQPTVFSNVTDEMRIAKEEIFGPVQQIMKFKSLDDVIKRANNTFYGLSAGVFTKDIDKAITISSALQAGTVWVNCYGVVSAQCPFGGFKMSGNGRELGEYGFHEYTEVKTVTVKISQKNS
PNC assembly inh: High Content Assay for Compounds that inhibit the Assembly of the Perinucleolar Compartment. AID 2417, 2010. PC3M PTB-GFP, PNC prevalence imaging, 16 h; hits give low values. activity change (PNC), negative = inhibition, % at 10 µM. 140,000 compounds, 3.1% hits;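 active = readout at or below -70, meaning at least 70% loss of cells showing the perinucleolar compartment, a nuclear body marking cancer cells; inconclusive = readout between -30 and a set limit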;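 note: plate controls were DMSO wells for no effect and camptothecin positive control wells for full effect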
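Read-out is percentage of cells bearing a perinucleolar compartment, from automated 20x imaging of fixed, Hoechst-stained PC3M PTB-GFP cells. Cells were seeded 4 h, then exposed 16 h to compound (23 nl of library stock) in duplicate plates.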
Active calls of the source: *; ? = inconclusive; · = no result shown; [ ] = remark or other dose. A selection: hits, their analogues and other compounds. The true share with any hit is near 11%. Unless noted, calls come from the whole dose curve; as a rule, active = well fitted curve in the direction sought with a large enough effect; inconclusive = small, poorly fitted or top-dose-only effect, or another doubt; inactive = no such curve, though single readings can be large; an effect the other way counts as inactive or inconclusive.

SMILES	CBFb-RUNX1 inh	HPGD inh	HTT aggregate	HTT cytoprotect	ALDH1A1 block	PNC assembly inh
O=C(NCCO)c1ccc(-n2c(=O)c(=O)[nH]c3ccccc32)cc1	·	-6.4%	·	·	-1.8%	·
CCCOc1ccc(C(C)(O)CN2CCOCC2)cc1 (stereo not drawn)	11.4%	-7.7%	-16.4%	-7.9%[10 µM]	2.6%	-11.6
C(=N\Nc1ccccc1)/c1ccc(N2CCOCC2)cc1	1.7%	14.1µM*	-11.1%	-43.7%	6.31µM*	63.5
O=C1c2ccccc2C(=O)N1C[C@]1(C(=O)O)NCCS1(=O)=O	·	-8.0%	·	-3.5%[10 µM]	-2.5%[13.5 µM]	·
CC(=O)NCC(=O)OCC(=O)Nc1ccc(C(C)=O)cc1	3.2%	?	7.0%	17.0%	22.4µM*	19.3
Nc1nc(-c2ccc3c(c2)NC(=O)CO3)cs1	·	17.8µM*	-9.5%	0.8%	3.16µM*	?
N#Cc1ccccc1Sc1ccccc1C(=O)Nc1ccccc1	7.4%	-2.9%	0.6%	-2.1%	2.0%	5.0
Cc1cc(C)c2c(=O)[nH]n(C(C)C)c2n1	2.9%	-18.2%	-0.2%	-3.8%	?	?
Cc1ccc(-c2nc3ncccn3c2Nc2ccc3c(c2)OCO3)o1	-7.8%	-20.2%	6.8%	1.0%[10 µM]	?	-118.9*
CC(=O)Nc1ccc(NC2=C/C(=N/S(=O)(=O)c3cccs3)c3ccccc3C2=O)cc1	·	·	5.62µM*	·	7.8%	·
CC(C)c1nc(SCC(=O)c2ccc(F)cc2)c2ccccc2n1	0.1%	·	·	·	20µM*	·
Cn1c(=O)c2c(nc(SCc3cccnc3)n2Cc2ccc(F)cc2)n(C)c1=O	4.6%	39.8µM*	-6.4%	-9.5%	?	-4.7
CCOC(=O)c1sc(NC(=O)c2cc(-c3ccccc3)nc3ccccc23)c(C#N)c1C	-2.9%	15.8µM*	7.08µM*	-91.2%	3.16µM*	33.4
O=c1cc(Nc2ccc3c(c2)OCCO3)[nH]c(=O)n1-c1ccc(Cl)cc1	9.1%	-4.5%	-3.4%	-6.8%	5.9%	-8.2
O=C(NCCCN1CCOCC1)c1sc2cc([N+](=O)[O-])ccc2c1Cl	-5.0%	·	-7.9%	·	7.94µM*	·
CCCCCCCC/C=C\CCCCCCCC(=O)N(CCO)CCO	8.3%[21.7 µM]	-8.4%	·	4.7%	?	·
COCCn1cnnc1SCC(=O)Nc1ccc(Br)cc1F	10.5%	·	-4.9%	-39.3%	12.6µM*	·
OC(CNCC(c1ccc(Cl)cc1Cl)c1c[nH]c2ccccc12)c1ccccc1 (stereo not drawn)	5.3%	·	?	-14.8%[10 µM]	3.9%	·
O=C(c1ccco1)N1CCC(n2nnc3ccccc32)CC1	0.5%	-21.3%	0.0%	-1.4%[10 µM]	25.1µM*	34.8
Cc1cc(C(=O)N2CCC(C)CC2)on1	9.3%	·	-7.2%[9.22 µM]	3.3%[10 µM]	·	·
CC(=O)C(Cc1ccccc1)NC(=O)CCl (stereo not drawn)	1.3%	·	-1.6%	-11.7%	22.4µM*	·
COCC(C)n1c(-c2ccc3c(c2)NC(=O)CO3)csc1=Nc1ccc(OC(F)F)cc1 (stereo not drawn)	-22.9%	-22.7%	?	-13.6%	?	15.5
COc1ccc(NC(=O)CC(C)=O)c(OC)c1	14.4%	·	-1.3%[9.22 µM]	11.5%[10 µM]	·	·
COc1ccc(OC)c(-c2nnc(-c3ccc(C)o3)o2)c1	12.1%	?	5.0%	-22.8%[10 µM]	?	-6.3
CCN(CC)S(=O)(=O)c1ccc(C(=O)Nc2nnc(CSC)o2)cc1	-11.7%	·	?	-8.3%	-4.3%	·
SMILES	CBFb-RUNX1 inh	HPGD inh	HTT aggregate	HTT cytoprotect	ALDH1A1 block	PNC assembly inh
Cc1ccc(CNc2oc(C)nc2C#N)cc1	6.5%	·	-0.8%	-25.6%	9.8%	-84.8*
O=C(OCc1nnc(-c2ccccc2)o1)c1cccnc1Cl	-3.2%	·	18.2%	-10.0%	-0.5%	·
COc1ccc2nc(SCC(=O)Nc3cc(C)on3)[nH]c2c1	4.6%	-11.3%	0.7%[9.22 µM]	-3.3%	-5.3%	-97.1*
O=C(O)c1cc(N(Cc2ccccc2O)Cc2cc(O)ccc2O)ccc1O	?	?	·	-60.6%	?	·
COc1cc(/C=C2/C(=O)ON=C2c2ccccc2)ccc1O	-9.5%	11.2µM*	-8.1%	-0.1%[10 µM]	?	28.9
Nc1nonc1-n1nnc(C(=O)N/N=C/c2ccccc2Cl)c1COc1ccc(F)cc1	0.7%	·	9.5%[9.22 µM]	10.1%[10 µM]	·	·
O=c1cc(/N=C/c2coc3c(ccc4ccccc43)c2=O)[nH]c(=S)[nH]1	-15.1%	2.24µM*	-27.2%	4.2%[10 µM]	?	39.0
O=C(NCc1ccco1)c1ccccc1NS(=O)(=O)c1ccc(Br)s1	-4.2%	-16.6%	17.8µM*	-52.7%	?	-3.8
COc1ccc(N(CC(=O)Nc2ccc(C)cn2)S(=O)(=O)c2c(C)noc2C)cc1	-2.6%	1.2%	-8.6%	-6.8%	-5.8%	-80.2*
Cc1nn(Cc2ccccc2)c(Cl)c1C(=O)OCc1nnc(-c2ccc(Cl)cc2)o1	8.1%	-19.0%	-8.9%	-2.7%[10 µM]	1.8%	-7.5
Cc1ccc2nc(C(F)OC(F)(F)F)[nH]c2c1 (stereo not drawn)	1.0%	?	-4.3%	-6.6%[0.074 µM]	0.708µM*	-15.8
Fc1ccccc1OCCSc1nnnn1-c1ccccc1	-7.1%	15.8µM*	-7.3%	2.7%[1.9 µM]	1.89µM*	?

Screening data from PubChem.
